# Screening data deposited in PubChem by National Center for Advancing Translational Sciences (NCATS).
# This is a sample that favours compounds with a hit; in the whole collection about 12% have one here.
# G9a inh = inhibitors of human histone lysine methyltransferase G9a; G9a H3K9 monomethylation, AlphaScreen, 2 h; Potency, µM (doses to about 102 µM), for the others: at the highest dose activity, negative = inhibition, actives largely listed as inhibitors; actives 8.8% (n = 350,000); AID 504332; note: % is set by controls: 0 for no effect and ±100 for the full control effect; nearly all actives have a fitted effect of over 75% in size
#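 AlphaScreen read-out: biotin-H3K9 peptide (500 nM) methylation by 20 nM enzyme with 20 uM SAM, 2 h at room temperature after 15 min compound preincubation; anti-monomethyl H3K9 antibody plus donor/acceptor beads, 10 min dark.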
# L3MBTL1 inh = blocks human L3MBTL1; actives 0.66% (n = 230,000); AID 485360; AlphaScreen L3MBTL1–H3K9me1 peptide binding; Potency, µM (doses to about 57.1 µM), for the others: at the top dose activity, negative = inhibition, usual class: inhibitors; note: % is set by controls: 0 for no effect and ±100 for the full control effect; nearly all actives have a fitted effect of over 60% in size
#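 AlphaScreen assay: L3MBTL1 (50 nM final) was preincubated 30 min at room temperature with biotinylated H3(1-15)K9me1 peptide (75 nM final), then 30 min with library compounds; streptavidin donor and nickel chelate acceptor beads (10 ug/mL final) added, 30 min dark.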
# HP1b binding inh = blocks HP1-beta chromodomain binding to methylated histone tails; P83916; AlphaScreen HP1-beta / biotin-H3K9me3 peptide binding; Potency, µM (series often up to 114 µM), for the others: at the highest dose activity change, negative = inhibition, hits mostly inhibitors; actives 0.56% (n = 390,000); note: nearly all actives have a fitted effect of over 70% in size
#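 Compound inhibition of the preformed complex between 50 nM HP1-beta and 50 nM biotinylated H3K9me3 peptide was read by AlphaScreen. Buffer was PBS pH 7.4 with 0.01% Tween-20. Incubations ran 30 min at room temperature, with 10 ug/mL donor/acceptor beads.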
# BAZ2B inh = blocks human BAZ2B; Q9UIF8; AlphaScreen BAZ2B-H3K14Ac peptide displacement; Potency, µM (doses to about 114 µM), for inactives: at the highest dose activity change, negative = inhibition, hits mostly inhibitors; actives 4.4% (n = 360,000); AID 504333; note: % is set by controls: 0 for no effect and ±100 for the full control effect; nearly all actives have a fitted effect of over 60% in size
#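 AlphaScreen displacement of biotin-H3(5-23)K14Ac peptide (50 nM final) from BAZ2B (50 nM final) in PBS pH 7.4, 0.01% Tween-20; complex preformed 30 min RT, then compounds (top 110 uM) 30 min RT, beads 20 min dark.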
# Sfp PPTase inh = Sfp phosphopantetheinyl transferase inhibition; actives 3.5% (n = 310,000); Potency, µM, without a hit: largest response in the series, negative = inhibition, usual class: inhibitors; AID 1490; Biochemical Sfp PPTase activity, qHTS; Q9F4F7;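 note: the enzyme is Sfp with the accession as filed and its product quenches rhodamine fluorescence; 0% = enzyme reaction without inhibitor and -100% = no enzyme wells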
#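 Compounds were incubated with enzyme (final 15 nM) for 15 min at room temperature before substrate addition started the reaction. Fluorescence at 525 nm excitation, 598 nm emission was recorded immediately and after 30 minutes.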
# JMJD2A Tudor inh = JMJD2A Tudor domain (human) inhibition; O75164; AID 504339; Potency, µM (highest dose often 114 µM), for the others: top-dose activity change, negative = inhibition, hits mostly inhibitors; AlphaScreen JMJD2A-Tudor / H3K4me3 peptide binding; actives 4.4% (n = 390,000); note: % is set by controls: 0 for no effect and ±100 for the full control effect; nearly all actives have a fitted effect of over 50% in size
# Target sequence (O75164 whole entry, looked up, the tested form may be a part): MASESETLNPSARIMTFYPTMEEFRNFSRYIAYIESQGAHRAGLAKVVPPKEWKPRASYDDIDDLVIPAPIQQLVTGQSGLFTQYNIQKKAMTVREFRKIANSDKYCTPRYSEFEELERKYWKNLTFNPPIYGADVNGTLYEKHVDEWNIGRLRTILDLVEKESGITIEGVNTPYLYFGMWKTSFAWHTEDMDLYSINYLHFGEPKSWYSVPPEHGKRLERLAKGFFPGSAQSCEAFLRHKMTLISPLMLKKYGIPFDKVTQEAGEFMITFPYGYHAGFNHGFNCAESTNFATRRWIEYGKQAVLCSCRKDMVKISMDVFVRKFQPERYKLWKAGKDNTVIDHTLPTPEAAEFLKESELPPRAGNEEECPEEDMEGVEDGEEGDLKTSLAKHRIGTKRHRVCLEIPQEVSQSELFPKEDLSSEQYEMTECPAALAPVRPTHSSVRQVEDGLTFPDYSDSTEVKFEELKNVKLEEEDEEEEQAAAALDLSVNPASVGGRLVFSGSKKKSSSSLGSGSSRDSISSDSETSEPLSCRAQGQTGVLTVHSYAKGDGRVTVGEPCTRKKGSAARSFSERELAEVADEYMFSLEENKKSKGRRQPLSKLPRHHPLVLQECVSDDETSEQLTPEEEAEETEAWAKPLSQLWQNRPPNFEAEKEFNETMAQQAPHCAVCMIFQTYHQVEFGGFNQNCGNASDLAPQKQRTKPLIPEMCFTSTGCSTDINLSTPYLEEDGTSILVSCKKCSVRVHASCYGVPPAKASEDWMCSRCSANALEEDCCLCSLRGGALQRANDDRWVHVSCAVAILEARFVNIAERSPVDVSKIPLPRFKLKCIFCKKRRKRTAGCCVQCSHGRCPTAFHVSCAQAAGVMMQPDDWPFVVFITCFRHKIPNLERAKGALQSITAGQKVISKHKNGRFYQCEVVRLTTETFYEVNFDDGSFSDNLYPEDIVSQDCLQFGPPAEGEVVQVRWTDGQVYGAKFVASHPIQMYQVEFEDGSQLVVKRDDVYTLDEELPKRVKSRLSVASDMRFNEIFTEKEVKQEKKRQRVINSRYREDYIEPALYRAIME
# The depositor's hits bear a star; ? = inconclusive; · = not tested or not shown; ! = a repeat was not active; [ ] = remark or other dose. Calls come from the whole dose curve; as a rule, active = well fitted curve in the direction sought with a large enough effect; inconclusive = small, poorly fitted or top-dose-only effect, or another doubt; inactive = no such curve, though single readings can be large; an effect the other way counts as inactive or inconclusive. Potency is the fitted concentration of half-maximal effect.
SMILES,G9a inh,L3MBTL1 inh,HP1b binding inh,BAZ2B inh,Sfp PPTase inh,JMJD2A Tudor inh
Cc1[nH]c(=S)sc1Cc1ccc(F)cc1,2µM*,-7%,-7%,-34%,-19%,40µM*
O=C(CN1CCN(c2ccc(O)cc2)CC1)Nc1ccc(S(=O)(=O)N2CCCC2)cc1,·,-16%,?,·,·,50µM*
CCN(CC)c1ccc(NC(=O)C(C)C)cc1,11µM*,-3%,5%,-3%,-1%,?
CC(=NNS(=O)(=O)c1ccc([N+](=O)[O-])cc1)c1ccc(C)cc1,·,·,?,·,·,-32%
COc1cccc(-c2nc(NCCN3CCOCC3)c3ccccc3n2)c1,2%[0.501 µM],·,·,·,9%,·
Cc1ccc([N+](=O)[O-])cc1S(=O)(=O)N1CCCC1,?,?,7%,5%,7%,-8%
Nn1c(Cc2ccccc2F)n[nH]c1=S,20µM*,-6%,24%,-22%,?,3.2µM*
COc1cc(/C=C2\C(=N)N3N=C(S(C)(=O)=O)SC3=NC2=O)cc(OC)c1OCCOc1ccccc1C,?,·,?,56µM*,-25%,79µM*
CCOc1ccc(Cl)cc1CNCCNCCO,·,-1%,28%,-35%,-6%,-24%
CC(C)(C)C(=O)NC(=S)Nc1ccc(S(=O)(=O)Nc2nccs2)cc1,50µM*,-11%,18%,-31%,-8%,-27%
Oc1cccc2cc3cccc(O)c3c(O)c12,?,-15%,-8%,40µM*,13%,?
COc1cc(CN(C)Cc2cccc3ccccc23)cc([N+](=O)[O-])c1O,71µM*,-6%,-9%,?,0%,?
COc1cccc(CNC(=O)C2=C(C)C(=O)OC23CCN(C(C)=O)CC3)c1OC,-5%[59 µM],·,35%,7%,·,1%
Cc1cc(C)nc(SCc2nnc(SCC(=O)Nc3nc(-c4ccccc4)cs3)n2C)n1,0%[59 µM],-1%,-28%,9%,-14%,-7%[11.4 µM]
CC(C)c1ccc(NC(=O)c2cn(C3CCCC3)c(=O)c3c2c2ccccc2n3C)cc1,-29%[59 µM],·,18%,-9%,·,-18%
CC(C)(C)c1cc(CCC(=O)N2CCCC2)cc(C(C)(C)C)c1O,49%,·,16%,-16%,12%,-3%
N#CCc1ccc(C(=O)c2ccccc2F)s1,?,-12%,15%,50µM*,-10%,-12%
COc1cccc(-c2nnc(SCC(=O)Nc3cc(C)on3)n2C)c1,50µM*,·,17%,-2%,19%,-4%
CC(=O)Nc1cccc(-c2csc(Nc3ncccn3)n2)c1,16µM*,?,·,-12%,-27%,·
CCOC(=O)c1nn(-c2ccc(C)c(C)c2)c(=O)c2c(N)scc12,2µM*,-9%,-29%,56µM*,8.9µM*,22µM*
CC(C)c1cc(-c2nc(-c3ccc(Cl)cc3)no2)n[nH]1,-5%[59 µM],·,25%,-8%,·,-11%
Cc1ccc(O)c(-c2cc3ccccc3[nH]2)c1,?,-9%,?,45µM*,-10%,?
COc1ccc(CCNC(=O)C2(c3cccs3)CCOCC2)cc1OC,10%[59 µM],·,34%,0%,·,0%
Cc1ccc(NC(C)c2cc(Cl)ccc2O)cc1 (stereo not given),-38%[59 µM],·,-29%,50µM*,-3%,?
C#C[C@]1(OC(C)=O)CC[C@H]2[C@@H]3CCC4=CC(=O)CC[C@@H]4[C@H]3CC[C@@]21C,20%[59 µM],·,·,·,-22%,·
SMILES,G9a inh,L3MBTL1 inh,HP1b binding inh,BAZ2B inh,Sfp PPTase inh,JMJD2A Tudor inh
CCc1ccc(NS(=O)(=O)c2ccc3[nH]cc(C(=O)NCCCOC(C)C)c(=O)c3c2)cc1,?,·,-2%,·,·,-25%
Cc1ccc(N2C(=O)C3C(c4ccccc4)N4CCCN4C3(C)C2=O)cc1 (stereo not given),7.9µM*,-4%,43%,-8%,-4%,-5%
Cc1[nH]nc2c1C(c1ccco1)C(C#N)=C(N)O2 (stereo not given),-4%,6%,18%,-14%,4%,-8%
CC1CCN(S(=O)(=O)c2ccc(NC(=O)CN3CCCC3)cc2)CC1,10µM*,·,-26%,71µM*,4%,4µM*
Cc1noc(C)c1C(=O)Nc1ccc(S(=O)(=O)N2CCC(C)CC2)cc1,22µM*,7%,33%,-6%,·,-11%
Cc1nc2sc(C(c3ccco3)N3CCN(c4ccc(F)cc4)CC3)c(O)n2n1 (stereo not given),·,-1%,19%,?,45µM*,-22%
CNc1nc2c3ccccc3n(C(C)=O)c2s1,?,·,-6%,-3%,-15%,-13%
CC(=O)NC(c1ccccc1)c1cc(Cl)c2cccnc2c1O (stereo not given),·,-2%,32%,35µM*,1%,?
OCCN1CCN(CC(O)COCCOc2ccc(Br)cc2)CC1 (stereo not given),-13%[59 µM],29%,?,20%,-6%,18µM*
Cc1ccc(C(=O)/C=C\C(=O)c2ccc(C)cc2)cc1,1.6µM*,6%,-5%,-10%,1.8µM*,-19%
S=c1[nH]nc(-c2ccco2)n1-c1ccc(Cl)cc1,?,0%,-8%,-15%,-15%,32µM*
CC(C)n1c(=S)[nH]c2ccccc2c1=O,-28%[12.7 µM],47%,-11%,20%,-12%,-7%
CCOC(=O)N/N=C1/C[C@@H](O)[C@@H](O)[C@@H]2[C@@H]3C(=O)N(CC)C(=O)[C@H]3CC[C@@H]12,·,·,·,·,-8%,·
Cc1nnc(N/N=C/c2ccc(O)c([N+](=O)[O-])c2)[nH]c1=O,13%[59 µM],-15%,5%,-5%,?,3.2µM*
COc1cccc(NC(=O)CSc2nccn2Cc2ccc3c(c2)OCO3)c1,-9%[59 µM],·,1%[57 µM],?,·,?
COc1ccccc1CNC(=O)Cn1c(=O)oc2cc(S(=O)(=O)NCc3ccccc3)ccc21,5%[59 µM],·,23%,-4%,·,-19%
O=C1Cc2cc(S(=O)(=O)N3CCN(c4ccc(Br)cc4)CC3)ccc2N1,·,·,·,·,·,141µM*
Cc1cc(C)n(Cc2ccc(C(=O)Nc3ccc(Br)cc3C)o2)n1,3%[59 µM],-11%,18%,-21%,5%,-13%
O=C(Cc1ccsc1)N1CCc2c([nH]c3ccccc23)C1c1ccccn1 (stereo not given),50µM*,-29%,17%,-31%,-15%,?
